Shown are actives, neighbours in structure and some others; about 3.2% of the full set was active somewhere.
AMA1 RON2 block – qHTS for Inhibitors of AMA1-RON; Towards Development of Antimalarial Drug Lead: Primary Screen. Plasmodium falciparum AMA1 (3D7) - RON2 peptide interaction. 360,000 tested, 0.2% active. Potency, µM (highest dose often 58.2 µM), inactives show at the highest dose activity change, negative = inhibition, actives largely listed as inhibitors. AlphaScreen AMA1-biotinylated RON2 peptide binding;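 note: 0% = vehicle wells and -100% = peptide control; nearly all actives have a fitted effect of over 45% in size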
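AMA1 (3D7) with his tag at 25 nM final met compounds first, then biotinylated RON2 peptide at 25 nM; detection used donor plus acceptor beads, 10 µg/mL apiece, read by AlphaScreen after 30 min at room temperature.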
RE007 growth inh – qHTS Assay for Inhibitors of the HIV-1 protein Vpr. Potency, µM (highest dose often 92.2 µM), for inactives: top-dose activity change, negative = less growth, most hits filed as inhibitors. AID 651644, 2012. 360,000 tested, 0.21% active. S. pombe RE007 Vpr strain, BacTiter-Glo ATP luminescence, 24 h; active = well fitted falling curve with a large enough effect; inconclusive = small, poorly fitted or top-dose-only effect; inactive = no such curve, though single readings can be large or run the other way; note: nearly all actives have a fitted effect of over 50% in size
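Fission yeast strain RE007, carrying one chromosomally integrated HIV-1 vpr copy, was seeded at OD 0.01 in PMG+AL medium with 23 nL pinned compound. After 24 h at 30 °C and 99% humidity, viability was read by BacTiter-Glo luminescence.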
AmpC inh detg – qHTS Inhibitors of AmpC Beta-Lactamase (assay with detergent). P00811. AmpC hydrolysis of nitrocefin, absorbance 480 nm, 0.01% Triton. Potency, µM (top dose mostly 114 µM), inactives show at the highest dose activity change, negative = inhibition, usual class: inhibitors. 370,000 tested, 0.041% active;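 note: 0% = no-compound wells and -100% = no-enzyme wells; nearly all actives have a fitted effect of over 25% in size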
Target sequence (P00811 whole entry, looked up): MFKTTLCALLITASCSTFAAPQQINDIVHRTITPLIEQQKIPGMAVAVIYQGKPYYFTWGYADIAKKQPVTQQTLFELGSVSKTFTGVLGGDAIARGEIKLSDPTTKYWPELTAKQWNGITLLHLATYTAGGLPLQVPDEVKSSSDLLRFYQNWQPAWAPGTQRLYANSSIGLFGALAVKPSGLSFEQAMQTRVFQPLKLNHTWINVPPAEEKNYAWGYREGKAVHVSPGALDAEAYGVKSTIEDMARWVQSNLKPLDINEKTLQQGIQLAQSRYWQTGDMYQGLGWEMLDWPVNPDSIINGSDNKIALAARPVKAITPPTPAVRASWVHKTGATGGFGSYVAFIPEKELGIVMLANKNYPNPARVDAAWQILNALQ
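AmpC (5.3 nM in the dispensed reagent) in 20 mM phosphate pH 7.0 with 0.01% (detergent screen) or 0.0001% Triton X-100 was preincubated with compounds for 15 min at room temperature. Nitrocefin was then added from an 800 uM solution, and hydrolysis was followed at 480 nm.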
AmpC inh no detg – qHTS Inhibitors of AmpC Beta-Lactamase (assay without detergent); P00811; AmpC nitrocefin hydrolysis, absorbance 480 nm, 0.0001% Triton; Potency, µM (top dose mostly 57.1 µM), inactives show top-dose activity change, negative = inhibition, hits mostly inhibitors; 330,000 tested, 0.52% active;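 note: plate controls were no compound for no effect and no enzyme for full effect; nearly all actives have a fitted effect of over 20% in size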
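AmpC (5.3 nM in the dispensed reagent) in 20 mM phosphate pH 7.0 with 0.01% (detergent screen) or 0.0001% Triton X-100 was preincubated with compounds for 15 min at room temperature. Nitrocefin was then added from an 800 uM solution, and hydrolysis was followed at 480 nm.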
Sm TGR inh – qHTS Assay for the Inhibitors of Schistosoma Mansoni Peroxiredoxins; Schistosoma mansoni thioredoxin glutathione reductase (TGR), Q962Y6; AID 485364, 2010; purified TGR, DTNB reduction, TNB absorbance 405 nm; Potency, µM (doses to about 114 µM), for the others: at the top dose activity change, negative = inhibition, hits mostly inhibitors; 360,000 tested, 3% active; note: nearly all actives have a fitted effect of over 60% in size
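TGR 20 nM + NADPH 100 uM (dispensed conc.), cpd preinc 15 min RT; start with NADPH (500 uM addition) then DTNB (15 mM addition). Kinetic TNB absorbance, 405 nm filter. Four-parameter Hill fit across titration.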
Numbers without * were called inactive; ? = inconclusive; · = no result given; [ ] = dose if it differs, or a comment. Unless noted, calls come from the whole dose curve; as a rule, active = well fitted curve in the direction sought with a large enough effect; inconclusive = small, poorly fitted or top-dose-only effect, or another doubt; inactive = no such curve, though single readings can be large; an effect the other way counts as inactive or inconclusive. Unless noted, % is set by controls: 0 for no effect and ±100 for the full control effect; potency is the fitted concentration of half-maximal effect.

SMILES | AMA1 RON2 block | RE007 growth inh | AmpC inh detg | AmpC inh no detg | Sm TGR inh
COc1cccc(NC(=O)CSC2=Nc3ccccc3C3=NC(CCC(=O)NCCc4ccccc4)C(=O)N23)c1 (stereo unspecified) | · | · | 2% | · | -1%
COCCNc1ncnc2c1cnn2-c1cc(Cl)ccc1C | · | · | 8% | · | 10%
COCCNC(=O)Cn1cnc2c(cnn2-c2ccc(C)cc2)c1=O | -4% | 4% | ? | -12% | 89µM*
Cc1cccc(/C=C/C(=O)c2ccc(NC3=NCCCS3)cc2)c1 | -22% | -13% | -1% | -28% | -18%
CCN(CC)S(=O)(=O)c1ccc(Cl)c(NC(=O)COC(=O)c2ccc([N+](=O)[O-])o2)c1 | -6% | 22% | 0% | -34% | 6.3µM*
Cc1ccc(C(=S)NCS(=O)(=O)c2ccc(C)cc2)cc1 | 0% | 4% | -2% | -19% | 2.8µM*
COc1ccc(C=C2Cc3ccccc3C2=O)cc1 | -1% | 3%[18.4 µM] | · | · | ·
CCN(C(=O)Cn1nc(Cc2ccncc2)c2ccccc2c1=O)c1ccc(OC)cc1 | · | · | 7% | · | -6%
O=C(c1ccc2c(c1)CCCC2)N1CCN(c2nc3ccc(F)cc3s2)CC1 | · | · | 3% | · | 0%
CC(C)(C)C1CCc2sc(C(=O)NNC(=O)CCl)cc2C1 (stereo unspecified) | 88% | 28% | -5% | -37% | 11µM*
Cc1ccccc1CNC(=O)C1CCN(c2nnc(-n3c(C)ccc3C)s2)CC1 | · | · | -7% | · | -29%
CCOC(=O)c1cc(-c2ccco2)nc2c1c(C)nn2CCC#N | 3% | -14% | ? | 34% | 4µM*
CC(=O)c1ccc(S(=O)(=O)N(C)C(C)CCc2ccco2)cc1 (stereo unspecified) | -6% | -6% | 0% | -5% | 40µM*
CCN1CCN(C2=C(NS(=O)(=O)c3ccc(Br)cc3)C(=O)c3ccccc3C2=O)CC1 | -4% | -21% | 1% | 6% | 45µM*
Cc1nn2c(N3CCCC3)c3c(nc2c1-c1ccccc1)CCC3 | 15% | -6% | -8% | -9% | 11µM*
Cc1nn(C(=O)c2cccc([N+](=O)[O-])c2C)c(C)c1S(=O)(=O)N1CCOCC1 | · | · | 17% | · | -5%
COc1cc2ncc3c(-c4ccc(C)cc4)nn(-c4ccc(F)cc4F)c3c2cc1OC | · | · | 6% | · | 4%
O=C(O)CCn1cc(C=C2C(=O)NC(=S)NC2=O)c(-c2cccc(Cl)c2)n1 | -11% | 10% | 1% | ? | 32µM*
O=C(Cn1c(-c2cccs2)cc2cc(F)ccc21)N1CCN(c2ccccc2)CC1 | · | · | -2% | · | -3%
O=C(NCc1ccccc1F)C1CCN(Cc2cc3ccccc3n2Cc2cccc(Cl)c2)CC1 | · | · | 9% | · | 13µM*
COc1ccc(C(C)=O)cc1COC(=O)c1cc(=O)c2ccccc2o1 | 8% | ? | -7% | -4% | 1.8µM*
COc1nc(C)cc(C)c1S(=O)(=O)c1ccccc1 | 15% | -2% | 7% | 2% | 15%
Cc1nc(N2CCOCC2)c2c(C(=O)NCc3ccc(Cl)cc3)c(C)oc2n1 | · | · | 25% | · | 4%
CC(C)(C)c1cc(CN2CCN(CCO)CC2)cc(C(C)(C)C)c1O | 3% | 10% | 0% | -5% | 2.5µM*
COc1ccc(NC(=O)c2coc(C)c2)cc1 | 0% | -12% | 2% | -20% | 0%
SMILES | AMA1 RON2 block | RE007 growth inh | AmpC inh detg | AmpC inh no detg | Sm TGR inh
Cc1oc(-c2ccc(Cl)cc2)nc1CS(=O)CC(=O)N1CCC2(CC1)OCCO2 (stereo unspecified) | -4% | -11% | ? | 61% | 20µM*
COC(=O)c1ccc(N2C(=O)CC(N3CCC(n4c(=O)[nH]c5ccccc54)CC3)C2=O)cc1 (stereo unspecified) | 0% | 14µM* | ? | 32% | 35µM*
CCN(CC)CCN(C(=O)CCS(=O)(=O)c1ccccc1)c1nc2cc3c(cc2s1)OCO3 | 0% | -10% | 1% | 21% | 8.9µM*
O=C(CSc1nnc(SCc2ccccc2)s1)N/N=C/C=C/c1ccco1 | 13% | 7% | ? | 11µM* | 40µM*
CCCCN(CC)CCCNC(=O)c1ccc2c(c1)NC(=O)CN2C | · | · | -3% | · | 22µM*
COc1ccc(C2C=C(c3ccccc3)Nc3nc(NC(=O)c4ccc(C)cc4)nn32)cc1 (stereo unspecified) | · | · | -8% | · | -6%
Cc1ccc(Cn2c(CNS(=O)(=O)c3ccc(C(C)(C)C)cc3)nc3cccnc32)cc1 | · | · | -1% | · | -4%
CCN(C(=O)c1cn(CC)c(=O)c2cc(OC)c(OC)cc12)c1ccccc1F | · | · | 6% | · | -1%
CCCCn1nc2cc(C(=O)NCc3cc(C(F)(F)F)cc(C(F)(F)F)c3)ccc2c1OC | -3% | 8% | 1% | 5.6µM* | 4%
O=C(NCc1ccccc1)C(=O)NCC(c1ccco1)S(=O)(=O)c1cccs1 (stereo unspecified) | · | · | -1% | · | ?
CN(Cc1cnccn1)C(=O)CC1C(=O)NCCN1Cc1c(F)cccc1Cl (stereo unspecified) | 38% | 9% | 3% | -8% | 32µM*
Cc1ccc(NC(=O)CN2C(=O)N/C(=C/c3ccc(C)s3)C2=O)cc1 | 5% | -22% | -3% | -38% | -20%
CN(C)c1cc(-c2ccc(Cl)cc2)oc(=O)c1Cl | 8% | 18% | -1% | -27% | -21%
Cc1ccc(-c2nnn(CC(=O)N(CC(=O)NCc3ccccc3)c3cccc(C)c3C)n2)o1 | -15% | -10% | -7% | ? | 22µM*
CC(NC(=O)Nc1ccc(Cl)cc1)c1ccc2c(c1)OCO2 (stereo unspecified) | -7% | 9% | ? | 8.9µM* | 3%
CC(C)Cc1cc(C(=O)Nc2cccnc2)no1 | -10% | -8% | ? | -5% | -1%
CCOc1ccccc1NC(=O)CSc1nnc(-c2ccccc2Cl)n1Cc1ccco1 | -4% | 29% | ? | -2% | 50µM*
N#Cc1ccc(OC(=O)c2cnccn2)cc1 | ? | 3% | ? | -8% | 22µM*

Screens from PubChem BioAssay.
